The supplement of paper PMC11634586
Where a name gives a salt, the structure may show the parent alone.

system: NCI-H1688; test: inhibition of cell viability relative to untreated control (fraction); higher = stronger growth inhibition, active = 0.5 or more; details: 30 µM; 24 h
Description: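 Natural product library (TargetMol, 640 compounds) screened on NCI-H1688 SCLC cells at 30 µM for 24 h; viability by CCK-8 absorbance at 450 nm, normalised to untreated control and expressed as inhibition rate (fraction). Compounds with >50% reduction in viability were selected as hits.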

Structure (SMILES)	inhibition of cell viability
COc1cc2c(c(OC)c1OC)-c1ccc(OC)c(=O)cc1[C@@H](NC(C)=O)CC2 [Colchicine]	0.84 (active)
CC1=C2C[C@H]3[C@@H](CC=C4C[C@@H](O)CC[C@@]43C)[C@@H]2CC[C@]12O[C@@H]1C[C@H](C)CN[C@H]1[C@H]2C [Cyclopamine]	0.162 (inactive)
CC(=O)[C@]1(O)CC[C@@]2(O)[C@]1(C)[C@H](OC(=O)/C=C(\C)C(C)C)C[C@@H]1[C@@]3(C)CC[C@H](O)CC3=CC[C@]12O [Caudatin]	0.161 (inactive)
COc1cc(OC)c(OC)cc1C=O [Asarylaldehyde]	-0.42 (inactive)
C=C[C@H]1CN2CC[C@H]1C[C@@H]2[C@@H](O)c1ccnc2ccccc12 [Cinchonine]	-0.188 (inactive)
O=c1cccc2n1C[C@@H]1CNC[C@H]2C1 [Cytisine]	-0.243 (inactive)
COc1cc([C@@H]2c3cc4c(cc3[C@@H](O)[C@H]3COC(=O)[C@H]23)OCO4)cc(OC)c1O [4'-Demethylepipodophyllotoxin]	0.568 (active)
C=CCCCCCCCCC(=O)O[C@H]1CC[C@H]2[C@@H]3CCC4=CC(=O)C=C[C@]4(C)[C@H]3CC[C@]12C [Boldenone Undecylenate]	-0.203 (inactive)
COc1ccc(CC2NCCc3cc(OC)c(OC)cc32)cc1OC (stereo not given) [Tetrahydropapaverine hydrochloride]	0.125 (inactive)
CC(C)[C@]12O[C@H]1[C@@H]1O[C@]13[C@]1(O[C@H]1C[C@H]1C4=C(CC[C@@]13C)C(=O)OC4)[C@@H]2O [Triptolide (PG490)]	0.948 (active)
CC(=O)O[C@H]1CC[C@H]2[C@@H]3CCC4=CC(=O)CCC4=C3C=C[C@]12C [Trenbolone acetate]	-0.43 (inactive)
C[C@H]1C(=O)O[C@@H]2CCN3CC=C(COC(=O)[C@](C)(O)[C@]1(C)O)[C@H]23 [Monocrotaline]	0.161 (inactive)
NCCc1c[nH]c2ccccc12 [Tryptamine]	-0.188 (inactive)
C[C@@H]1[C@H](O)[C@@H](C)/C=C/C=C/CC/C=C/C=C/C=C/C=C/[C@H](O[C@H]2O[C@@H](C)[C@H](O)[C@@H](N)[C@H]2O)C[C@@H]2O[C@](O)(C[C@@H](O)[C@H](O)CC[C@@H](O)C[C@@H](O)C[C@@H](O)CC(=O)O[C@H]1C)C[C@H](O)[C@H]2C(=O)O [Nystatin (Fungicidin)]	0.267 (inactive)
COc1cc([C@@H]2c3cc4c(cc3[C@H](O)[C@H]3COC(=O)[C@H]23)OCO4)cc(OC)c1OC [Podophyllotoxin]	0.839 (active)
C[C@@H]1CC[C@@]2(OC1)O[C@H]1[C@@H](O)[C@H]3[C@@H]4CC[C@H]5C[C@@H](O[C@@H]6O[C@H](CO)[C@H](O[C@@H]7O[C@H](CO)[C@@H](O)[C@H](O[C@@H]8OC[C@@H](O)[C@H](O)[C@H]8O)[C@H]7O[C@@H]7O[C@H](CO)[C@H](O)[C@H](O[C@@H]8O[C@H](CO)[C@@H](O)[C@H](O)[C@H]8O)[C@H]7O)[C@H](O)[C@H]6O)[C@H](O)C[C@]5(C)[C@H]4CC[C@]3(C)[C@H]1[C@@H]2C [Digitonin]	1.01 (active)
C[C@@H]1C[C@@H]([C@H](O)CC2CC(=O)NC(=O)C2)C(=O)[C@@H](C)C1 [Actidione]	0.943 (active)
O=C1C=CC[C@@H]2[C@H]3CCCN4CCC[C@@H](CN12)[C@@H]34 [Sophocarpine]	-0.484 (inactive)
O=c1ccc2cc(O[C@@H]3O[C@H](CO)[C@@H](O)[C@H](O)[C@H]3O)c(O)cc2o1 [Esculin]	-0.139 (inactive)
O=C(O)CC[N+](=O)[O-] [Bovinocidin]	-0.0746 (inactive)
CN1[C@H]2C[C@H](OC(=O)[C@H](CO)c3ccccc3)C[C@@H]1[C@@H](O)C2 [Anisodamine]	0.2 (inactive)
NCCc1c[nH]c2ccc(O)cc12 [Serotonin hydrochloride]	0.104 (inactive)
CN1CCc2cc3c(cc2C1C1OC(=O)c2c1ccc1c2OCO1)OCO3 (single isomer, unassigned; (+)) [(+)-Bicuculline]	-0.023 (inactive)
COc1cc2c3c(c1OC)-c1ccccc1C[C@H]3N(C)CC2 [Nuciferine]	0.173 (inactive)
NCC(O)c1ccc(O)cc1 (stereo not given) [Octopamine hydrochloride]	-0.206 (inactive)
CNC(=O)Oc1ccc2c(c1)[C@]1(C)CCN(C)[C@@H]1N2C [Physostigmine Salicylate]	0.126 (inactive)
CCC12C=CCN3CC[C@@]4(c5ccc(OC)cc5N(C)[C@H]4[C@@](O)(C(=O)OC)[C@@H]1OC(C)=O)[C@@H]32 (stereo not given in full) [Vindoline]	-0.0958 (inactive)
CNC1CC(N)C(O)C(OC2OC(CO)C(O)C3OC4(OC(C(N)CO)C(O)C(O)C4O)OC23)C1O (stereo not given) [Hygromycin B]	0.829 (active)
S=C=NCc1ccccc1 [Benzyl isothiocyanate]	0.59 (active)
O=C(O)C1C2CCC(O2)C1C(=O)O (stereo not given) [Sodium Demethylcantharidate]	0.314 (inactive)
